# Laboratory results taken from the supplement of paper PMC6555819.
# Test system: VDR:RXRa (NR concentration 270 nM, RXRa partner concentration 90 nM)
# Experiment: PBM binding z-score (relative to random genomic background probes); higher = stronger binding; sequences stand for … in GC…GCGATTGACAGCGTAGAATGAAGG
# Procedure: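 Protein-binding microarray (Agilent 4x180K custom design, double-stranded 60-nt probes: 5' GC cap, 34-nt variable region, 24-nt constant primer region; full probe sequence given). Purified or IVT nuclear receptor:RXRα heterodimers (3:1 NR:RXRα, mostly 270:90 nM) or homodimers were incubated for 1 h in PBS with 2% milk and no ligand, then detected with Alexa488 antibodies. Fluorescence from o1-orientation probes (~5 replicates averaged) was converted to z-scores against 500 random hg19 background probes. Variable regions are seed direct-repeat (DR0–DR5) sites, all their single-nucleotide variants and half-site ablations.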
row,Sequence,PBM binding z-score
1,GCTTACGGTTCAAAGGTTATAGCATGAATAGAAT,4.41
2,TCTCGTAGATCAAAGGTTAAGAAAGCCGAAGCCT,1.24
3,TAGCCTTGGTCATTCAGGGGCCAGTATAGAAAGC,-0.0829
4,AGAATGAGGTTAGGATCAGGGAAACAGAATACAT,0.51
5,TCGAGTAGGGTAGGGGCATTCAGAATGGCGTCGA,0.426
6,CGAACTAGGTCATCCAGGAGAGTGAATACATTGA,2.35
7,GCTATTTGTTGAAAGGGCAACCGAATGATTCTCG,0.521
8,ATCTCTAGGAAACCAAGTTCAGTGAATGCCGAAC,1.49
9,TCTTGTAGATCAAAGGTGAAGAAAGCCGAAGCCT,0.74
10,TCTAGGTGGTCAAAGGTCACACACTCGAAATGCG,5.38
11,GCTAGTTGGTCATTAAAAGGTCACACACCGGTCG,4.42
12,CAGCCTAGGTCAGGGCCAGTAGAGGAGGAACGTT,-0.0759
13,TCATATATGTAAAGGTGAAAGTCGAACGATATGA,1.17
14,CGAACTAGGTCAGAAAAGGACAGTGAAGGATGAT,0.459
15,AGAATGAGGTTATTAAGATTAGGGAATTGCGGTC,1.29
16,TAGGCTAGGTCAGATCGGGCCAGTATACGCTATA,0.927
17,ACAGACAGGTGATGAAGGTAACTCACGCTATCAT,0.327
18,GCATATAGGTAATACACGGTGAAAGTCCGATTGT,-0.0227
19,GCTCGCAGGCCATTTGGGTCACTCAATGACGGGC,0.783
20,GCTAGCAGGCCATTCGGGTCACTCAATGACGGGC,3.27

row,Sequence,PBM binding z-score
1,ATCGAAAGGTCGACGAGGTTAGTATACACCGTTT,6.41
2,TGAATGAGGTTAAAGATCAGGAAACGTGGCGTCG,1.95
3,AGTCAAAGTTCACTGGGTAACGTAAGATTCAGCT,4.34
4,CTCGAAAGGTCGCTTGAGGTGAGTATACGGATAA,3.4
5,TTTTGTAGATCAAAGGTTAAGAAAGCCGAAGCCT,1.41
6,CCTCGGAGGACAACTGGAGGTCAGAGCTGCCAGA,2.08
7,CCTTCTGGGCCAAAAAGGTCATTGATGCCGATAA,4.86
8,ACTACAGGGTCATCGTAGGCCAGAGTACGCACAG,5.05
9,CGTACTGGGCCATCAGGTCATTGATATCAACGTT,1.97
10,CGTACTGGGCCAAAGGTCATTGATTCCAATGCTC,5.07
11,CTCGACAGGTCGGTTGAGGTGAGTATACGGATAA,0.149
12,GCTGCTAGGTCAGGTTGGTAAGCTAACGGGTACG,0.241
13,CAAACTAGCTCACCGGAAGGTCAAAGTCCGCATG,2.8
14,AGAATGAGGTTACCAACGATCAGGGAAACGCTTG,1.28
15,TCGAGTAGGTTAGTCGGGGCATCCAGCCAACATA,1.5
16,CAAACTAGGTCACAAAGGTCAAAGTCCGTGCGTA,7.28
17,ACTAGTTGGTCAGCTGAGTTCACACACAATTCGG,4.81
18,CCGACTGGGGCATAAGGTTATCATAAGCCAGCCC,0.25
19,CGATCTAGGTCATTGACAGGACAGTGAATAGTAA,2.09
20,CCGACTGGGGCAGAAAGGTAACCATACCATCCGG,-0.526
